Screens: PubChem, National Center for Advancing Translational Sciences (NCATS)
RORgamma inh: ROR gamma (mouse) transcription inhibition. Drosophila S2 Gal4-RORgamma UAS-luciferase reporter, 20 h. AID 2551. Potency, µM (doses to about 53.6 µM), for inactives: at the highest dose activity change, negative = inhibition, most hits filed as inhibitors. P51450. actives 5.4% (n = 310,000); note: nearly all actives have a fitted effect of over 60% in size
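Stable Schneider cell line, Gal4 DNA-binding domain fused to ROR gamma, UAS-luciferase. Cmpd 1 hr RT → CuSO4 700 uM final → 20 hr RT → luciferase reagent 10 min → luminescence.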
Sfp PPTase inh: inhibitors of Bacillus subtilis Sfp phosphopantetheinyl transferase | actives 3.5% (n = 310,000) | Biochemical Sfp PPTase activity, qHTS | Potency, µM, without a hit: largest response in the series, negative = inhibition, usual class: inhibitors;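 note: the enzyme is Sfp with the accession as filed and its product quenches rhodamine fluorescence; 0% = enzyme reaction without inhibitor and -100% = no enzyme wells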
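Fluorescence-quenching assay: 15 nM Sfp-PPTase preincubated 15 min at room temperature with compound, then 5 uM rhodamine-CoA and 12.5 uM BHQ-2-labelled YbbR peptide added. Fluorescence (ex 525/em 598 nm) read at start and after 30 min; difference gives rate.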
PLK1 PBD block: inhibitors of human PLK1 polo-box domain binding. Potency, µM, for inactives: max response, negative = inhibition, most hits filed as inhibitors. Plk1 PBD binding of FITC phosphopeptide, fluorescence polarization. P53350. AID 720504. actives 2.8% (n = 360,000); note: series mostly up to about 57 µM; nearly all actives have a fitted effect of over 65% in size
Target sequence (P53350 whole entry, looked up, the tested form may be a part): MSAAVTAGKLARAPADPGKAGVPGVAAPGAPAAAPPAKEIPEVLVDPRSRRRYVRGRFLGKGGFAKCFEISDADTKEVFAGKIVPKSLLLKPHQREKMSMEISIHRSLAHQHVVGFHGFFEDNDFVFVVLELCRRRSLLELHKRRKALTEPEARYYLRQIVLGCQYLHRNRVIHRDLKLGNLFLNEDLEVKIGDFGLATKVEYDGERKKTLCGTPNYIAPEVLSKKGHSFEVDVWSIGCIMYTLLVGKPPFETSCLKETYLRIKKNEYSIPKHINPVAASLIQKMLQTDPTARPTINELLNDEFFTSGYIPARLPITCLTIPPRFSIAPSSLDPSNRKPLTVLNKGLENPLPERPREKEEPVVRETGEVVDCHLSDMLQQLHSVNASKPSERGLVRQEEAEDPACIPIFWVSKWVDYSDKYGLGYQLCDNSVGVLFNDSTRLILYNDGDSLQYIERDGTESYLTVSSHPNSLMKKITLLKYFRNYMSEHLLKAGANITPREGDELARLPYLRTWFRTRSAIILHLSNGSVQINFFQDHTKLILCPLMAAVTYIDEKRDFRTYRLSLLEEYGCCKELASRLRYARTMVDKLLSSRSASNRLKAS
VP16 counter: counter-screen for ROR gamma inhibitors: Gal4-VP16 reporter; Drosophila S2 Gal4-VP16 UAS-luciferase, luminescence, 20 h; Potency, µM (titrated, usually from 53.6 µM), for the others: at the highest dose activity, negative = inhibition, hits mostly inhibitors; actives 3.5% (n = 310,000);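 note: Gal4-VP16 expression switched on by copper sulfate through the metallothionein promoter; nearly all actives have a fitted effect of over 50% in size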
ALDH1A1 inh: blocks purified human ALDH1A1 activity; Purified ALDH1A1, NADH fluorescence, propionaldehyde substrate; Potency, µM (highest dose often 75.3 µM), for inactives: top-dose activity, negative = inhibition, most hits filed as inhibitors; actives 7.3% (n = 220,000); AID 1030; active = well fitted inhibition curve with a large enough effect, not every such curve was filed as active; inconclusive = small, poorly fitted or top-dose-only effect, or another doubt; inactive = no such curve, though single readings can be large or run the other way;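 note: plate controls were no enzyme wells and a reference inhibitor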
An asterisk follows results filed as active; ? = inconclusive; nt = no result given; [ ] = another dose, or the depositor's remark. An excerpt weighted towards active compounds, which were near 12% of everything screened. Unless noted, calls come from the whole dose curve; as a rule, active = well fitted curve in the direction sought with a large enough effect; inconclusive = small, poorly fitted or top-dose-only effect, or another doubt; inactive = no such curve, though single readings can be large; an effect the other way counts as inactive or inconclusive. Unless noted, % is set by controls: 0 for no effect and ±100 for the full control effect; potency is the fitted concentration of half-maximal effect.

SMILES | RORgamma inh | Sfp PPTase inh | PLK1 PBD block | VP16 counter | ALDH1A1 inh
Oc1c(Br)cc(/C=N/Nc2ccc(Cl)nn2)cc1Br | 0% | ? | ? | -21% | nt
Cc1sc(NC(=O)C2CCCO2)c(C(N)=O)c1C (stereo not drawn) | ? | -13% | 17µM* | -1% | 11µM*
CC(=O)NC(=S)c1c(N)n(Cc2ccccc2)c(=O)n(C)c1=O | 2.8µM* | -5% | nt | 2.8µM* | ?
O=C(NC(=S)NC1CC1)c1cccnc1 | 5.6µM* | -23% | -13% | ? | -10%
Cc1ccc(S(=O)(=O)C(NC(=O)c2ccccc2)=C(Cl)Cl)cc1 | nt | nt | -16% | nt | nt
COc1cc(NC(=O)c2ccc3c(SCC(=O)O)c4c(nc3c2)CCCC4)cc(OC)c1OC | 5% | -7% | -10% | 1%[10 µM] | 10µM*
O=C(Oc1ccc[nH]c1=O)C1CC1 | nt | nt | 0% | nt | nt
Oc1ccc(N=Nc2ccccc2C(F)(F)F)c2cccnc12 | 3.5µM* | 22% | 1% | 3.5µM* | nt
Cc1cccnc1CN1CCN(Cc2nc(C(c3ccccc3)c3ccccc3)no2)CC1 | 11µM* | 18% | 7% | -25% | ?
c1nc2nc(Nc3ccc(N4CCOCC4)cc3)nc(NC3CCCCC3)c2[nH]1 | -96% | ? | nt | ? | nt
N#CCCCS(=O)(=O)c1nc2ccccc2s1 | -18% | 19% | nt | -4% | -6%
C/C(=N/NC(=O)c1ccccc1O)c1ccc(N2C(=O)C3CCCCC3C2=O)cc1 (stereo not drawn) | 13µM* | 2% | -6% | ? | ?
CCOC(=O)c1nnn(-c2nonc2N)c1C | 28% | -19% | -3% | 4% | -16%
CC(=O)Nc1ccc(-c2ccnc3c2CC(C)(C(=O)Nc2ccc(Cl)cc2)O3)cc1 (stereo not drawn) | nt | nt | -6% | nt | nt
Cc1ccc(C(C)C)c(OCC(=O)NN=C(CCl)CCl)c1 | 28% | 50µM* | nt | 3% | nt
CCCN1C(=O)/C(=C/c2ccncc2)SC1=S | -22% | 56µM* | -17% | ? | 10µM*
Cc1cccc(-n2c(CCc3ccccc3)nnc2SCC(=O)c2ccccc2)c1 | ? | 50µM* | 2% | 11µM* | ?
O=C(c1ccc(Cl)cc1)N1CCN(c2ccnc3cc(Cl)ccc23)CC1 | ? | -13% | -11% | 25µM* | -6%
Cc1ccc(S(=O)(=O)N2CCN(C(=O)C3CCN(c4ncnc5sc(C)c(C)c45)CC3)CC2)c(C)c1 | nt | nt | -9% | nt | nt
Oc1ccc2ccccc2c1C=NCc1ccccc1 | ? | -24% | -7% | ? | nt
COCCNC(=S)N/N=C(\C)c1cccc([N+](=O)[O-])c1 | 3.5µM* | -1% | -3% | 7.1µM* | 6%
COC(=O)c1ccc(C(/C=C/[C@@H](C)C(=O)N(C)C)NC(=O)OCc2ccccc2)cc1 (stereo partly drawn) | 5% | 4% | nt | 3% | ?
Cc1cccc(-c2n[nH]c(=S)n2/N=C/c2ccc(C)s2)c1 | 11µM* | ? | -21% | 5.6µM* | -1%
COc1ccc2c(c1OC)C(Cc1ccccc1)N1CCc3cc4c(cc3C1C2)OCO4 (stereo not drawn) | -23% | 56µM* | nt | ? | ?
CCCCCCCCN1C(=O)[C@H](CC(=O)N2CCN(C(=O)C3CC3)CC2)C[C@@]2(C(=O)OCC)CCCC=C12 | nt | nt | 1% | nt | nt
SMILES | RORgamma inh | Sfp PPTase inh | PLK1 PBD block | VP16 counter | ALDH1A1 inh
CCS(=O)(=O)N1CCN(c2ccc(C(=O)NC34CC5CC(CC(C5)C3)C4)cc2[N+](=O)[O-])CC1 | ? | 5% | -3% | -13% | ?
N#CC1=C(N)OC2=C(CCC/C2=C/c2ccoc2)C1c1ccoc1 (stereo not drawn) | 5% | 40µM* | nt | 8% | ?
O=C(CSc1nc2ccccc2s1)NNC(=S)Nc1ccccc1 | 1µM* | ? | -28% | 4.5µM* | 8.9µM*
O=C(N/N=C/c1ccc(N2CCOCC2)s1)c1ccc(NS(=O)(=O)c2cccs2)cc1 | -44% | ? | 13% | -24% | 16µM*
Cc1nc(CNS(=O)(=O)c2cccc(F)c2)cs1 | 33% | 14% | -7% | -10% | ?
CC(=O)c1ccc(NC(=O)CSc2nnc(Cc3cccn3C)n2-c2ccc(F)cc2)cc1 | ? | -9% | -19% | 8% | 13µM*
Cc1ccc(C2N(c3nccs3)C(=O)C3CCCN32)cc1 (stereo not drawn) | 13µM* | ? | -15% | -16% | -12%
COc1cccc(NC(=O)Nc2ccc3nc(C)c(C)nc3c2)c1 | ? | 15% | 6% | 19% | nt
CC(=O)Nc1ccc2c(c1)/C(=C/c1ccc([N+](C)(C)C)cc1)c1ccccc1-2 | nt | nt | nt | nt | -2%[13.5 µM]
